PubChem BioAssay AID686970 (National Center for Advancing Translational Sciences (NCATS), 2013)
Out of some 360,000 compounds screened, about 6,000 (1.7%) were called active. Not shown: some 8% with an inconclusive outcome. Calls come from the whole dose curve; as a rule, active = well fitted cell-killing curve with a large enough effect; inconclusive = small, poorly fitted or top-dose-only effect, or effect the other way; inactive = flat fitted curve, though single readings scatter. The entries come from a sample that favours actives as a whole. Where a call stands in place of a potency, no number is given.

assay: qHTS for induction of synthetic lethality in tumor cells producing 2HG: qHTS for the HT-1080-NT fibrosarcoma cell line; conditions: HT-1080-NT fibrosarcoma viability, CellTiter-Glo ATP luminescence, 48 h; series mostly up to 46.1 µM; note: nearly all actives have a fitted effect of over 55% in size
Source text: Unbiased genomic sequencing for 22 glioma genomes found recurrent mutation of IDH1 on chromosome 2q33, a gene encoding the cytosolic isoform of IDH1 associated with the tricarboxylic acid cycle (TCA) that catalyzes the oxidative decarboxylation of isocitrate, yielding alpha-ketoglutarate and CO2 via NADP+ to NADPH conversion. Subsequent studies confirmed the recurrent IDH mutations in up to 70% of secondary gliomas and in 10% of AML cases. In addition, the somatic mutation of cancer-associated IDH1 is a point mutation resulting in various amino-acid substituents at Arginine132 (IDH1 R132), a key residue found in the enzyme's active site that when mutated, results in the loss-of-function in metabolizing isocitrate but confers a gain-of-function to produce the oncometabolite 2-hydroxyglutarate (2HG). This in effect defines IDH1 as an oncogene and provides an extraordinary opportunity to discover chemical probes against mutant IDH1 that may translate into much needed new therapies for glioma and AML patients.
This assay aims to perform a synthetic lethal screen for chemical probes specific for 2HG-producing tumor cells using matched paired cell lines (1) HT-1080-NT fibrosarcoma cell line that overproduces 2HG and (2) HT-1080-IDH1KD cell line which has IDH1 expression knocked-down. Desirable compounds are toxic to the NT fibrosarcoma cells but not to the IDH1KD cell line. The data in this AID corresponds to the results of the qHTS against the HT-1080-NT fibrosarcoma cell line.
[1] Dang L, Jin S, Su SM. IDH mutations in glioma and acute myeloid leukemia. Trends of Mol Med. 2010; 16(9): 387-97.
[2] Dang L et al. Cancer-associated IDH1 mutations produce 2-hydroxyglutarate. Nature. 2010; 465(7300):966.
NIH Molecular Libraries Probe Production Centers Network [MLPCN]
NIH Chemical Genomics Center [NCGC]
Assay Submitter (PI): Lenny Dang Ph.D., Agios Pharmaceuticals
Suspensions of trypsinized HT-1080-NT cells were dispensed into white, tissue culture-treated, solid 1536-well plates at 5uL/well (750 cells/well final concentration) in RPMI medium supplemented with 5% FBS. Plates were incubated at 37 degrees C for 2 hours, after which 23 nL of compounds or DMSO were delivered to each well using a pin tool. Plates were then incubated at 37 degrees C for an additional 48 hours. CellTiter-Glo viability reagent (Promega) was dispensed into wells (2.5uL/well) and incubated at room temperature for 10 minutes. The plates were measured on a PerkinElmer ViewLux plate reader for luminescent signal (clear filter, 1 sec exp). DMSO-treated control wells and media-only (no cells) control wells were used to normalize %Activity of identified toxic compounds; DMSO-treated wells corresponded to 0%Activity (100% viability), while media-only controls were used to normalize 100%Activity (0% viability).
Concentration-response curves were fitted to the signals arising from the resulting luminescence. The concentration-effect curves were then classified based on curve quality (r2), response magnitude and degree of measured activity, and compounds were subsequently categorized based on their curve class.
Potency is the fitted concentration of half-maximal effect.

**Q.** With `CCOC(=O)N1CCN(S(=O)(=O)c2ccc(Br)cc2)CC1` as the compound, how does the Potency read?
**A.** inactive

**Q.** Which Potency does the source give for `NC(=O)NC(CC(=O)NNC(=O)c1ccccn1)c1ccc(Cl)cc1` (stereo not given) here?
**A.** inactive

**Q.** With `C[C@@H]1CN([C@H](C)CO)C(=O)c2cc(Br)cnc2O[C@@H]1CN(C)Cc1cncnc1` as the compound, how does the Potency read?
**A.** inactive

**Q.** Which Potency does the source give for `CC1(C)CN(CCc2ccccc2)C(=O)[C@H]1CC(=O)Nc1ccc(Br)cc1` here?
**A.** inactive

**Q.** With `Cc1cccc(C)c1-n1nnnc1C(CCc1ccccc1)N1CCN(C/C=C/c2ccccc2)CC1` (stereo not given) as the compound, how does the Potency read?
**A.** inactive

**Q.** Which Potency does the source give for `C=C(C)COc1ccc(-c2ncncc2-c2ccc(OC)cc2)c(O)c1` here?
**A.** inactive

**Q.** With `O=C(NOCc1ccccc1)c1cccc([N+](=O)[O-])c1` as the compound, how does the Potency read?
**A.** inactive

**Q.** For `COC(=O)c1ccc2nc(-c3cccc(Br)c3)c(Cc3ccc(OC)cc3C)n2c1`, which Potency is on record?
**A.** inactive

**Q.** Which Potency does the source give for `Cc1ccc(-c2nc3c(C)cc(Br)cn3c2Cc2ccccc2)cc1` here?
**A.** inactive

**Q.** Which Potency does the source give for `COc1ccc(CC(=O)NC2CCSc3ccccc32)cc1OC` (stereo not given) here?
**A.** inactive

**Q.** For `Brc1ccc2nc(N3CCCC3)sc2c1`, which Potency is on record?
**A.** inactive

**Q.** With `COc1cccc2sc(N(CCCN(C)C)C(=O)C(c3ccccc3)c3ccccc3)nc12` as the compound, how does the Potency read?
**A.** 20.6 µM (active)

**Q.** For `COc1ccc(S(=O)(=O)N(C)C[C@H]2OCc3cnnn3CCCC(=O)N([C@H](C)CO)C[C@H]2C)cc1`, which Potency is on record?
**A.** inactive

**Q.** Which Potency does the source give for `Cc1ccc(Cn2c(C)c3cnn(CC(=O)NCCN4CCOCC4)c(=O)c3c2C)cc1` here?
**A.** inactive

**Q.** For `CC1(Cc2ccccc2C#N)C(=O)Nc2ccc(-c3ccc4[nH]ccc4c3)cc21` (stereo not given), which Potency is on record?
**A.** 7.31 µM (active)

**Q.** For `O=S(=O)(NCc1cccnc1)c1ccc(Br)s1`, which Potency is on record?
**A.** inactive

**Q.** For `c1ccc(CNCc2ccc(CNCc3ccccc3)cc2)cc1`, which Potency is on record?
**A.** inactive

**Q.** For `COc1cccc(CN2CCC(C(=O)NC(c3ccc4c(c3)OCO4)c3ccccn3)CC2)c1` (stereo not given), which Potency is on record?
**A.** inactive

**Q.** Which Potency does the source give for `O=C1C(Cl)=C(Oc2ccccc2)C(=O)c2ccccc21` here?
**A.** 4.11 µM (active)

**Q.** Which Potency does the source give for `Cn1nccc1NC(=O)Nc1ccc(OC(F)(F)F)cc1` here?
**A.** inactive

**Q.** For `O=C(c1ccc(N2CCCC2=O)cc1)N1CCN(c2ccc(C(F)(F)F)cc2[N+](=O)[O-])CC1`, which Potency is on record?
**A.** inactive

**Q.** Which Potency does the source give for `c1cc(-c2ccc3[nH]ccc3c2)n2ccnc2c1` here?
**A.** inactive

**Q.** For `CCOC(=O)c1cc(NC(=O)c2cccnc2)ccn1`, which Potency is on record?
**A.** inactive

**Q.** Which Potency does the source give for `COc1ccc(-c2c(-c3ccc(OC)cc3O)nc(C)nc2C(F)(F)F)cc1` here?
**A.** inactive

**Q.** For `O=C(c1cccs1)N1C[C@H](n2cc(C3CC3)nn2)[C@@H](O)C[C@@H]1c1ccccc1`, which Potency is on record?
**A.** inactive

**Q.** For `COCCn1c(SCC(=O)Nc2ccc(F)cc2F)nc2c(c1=O)SCC2`, which Potency is on record?
**A.** inactive

**Q.** With `CCCOc1ccc(C(=O)C(CCC(CNCC)C(=O)c2ccc(OCCC)cc2)CNCC)cc1` (stereo not given) as the compound, how does the Potency read?
**A.** 16.4 µM (active)

**Q.** With `COc1ccc(NC(=O)c2nc(-n3nc(C)cc3C)ccc2Cl)cc1Cl` as the compound, how does the Potency read?
**A.** inactive

**Q.** With `Cc1ccc(Cl)cc1-c1ccc(/C=N/n2cnnc2)o1` as the compound, how does the Potency read?
**A.** inactive

**Q.** Which Potency does the source give for `COC(=O)C1(C(=O)OC)C/C=C\CN(S(=O)(=O)c2ccccc2[N+](=O)[O-])CCC1` here?
**A.** inactive

**Q.** Which Potency does the source give for `COc1ccc(CC2c3cc(OC)c(OC)cc3CC[N+]2(C)CCC(=O)OCCCCCOC(=O)CC[N+]2(C)CCc3cc(OC)c(OC)cc3C2Cc2ccc(OC)c(OC)c2)cc1OC` (stereo not given) here?
**A.** 18.4 µM (active)

**Q.** With `C[C@@H]1CN([C@H](C)CO)S(=O)(=O)c2ccc(C#CC3CCCCC3)cc2O[C@H]1CN(C)C(=O)Cc1ccncc1` as the compound, how does the Potency read?
**A.** inactive

**Q.** With `COc1ccc(C2CC(c3cccc(OC)c3)=NN2c2ccc(S(N)(=O)=O)cc2)cc1` (stereo not given) as the compound, how does the Potency read?
**A.** 18.4 µM (active)

**Q.** For `NC(=O)c1ccccc1N(Cc1ccccc1)S(=O)(=O)c1ccccc1`, which Potency is on record?
**A.** inactive

**Q.** For `O=C1CC(c2ccccc2)=NN1c1ccc([N+](=O)[O-])cc1`, which Potency is on record?
**A.** 14.6 µM (active)

**Q.** Which Potency does the source give for `O=C(COC(=O)c1ccccc1C(=O)N1CCN(c2ccccc2)CC1)NCc1ccccc1` here?
**A.** inactive

**Q.** For `CCCOc1ccc(F)cc1-c1cc(C(=O)Nc2ccc(F)cc2)[nH]n1`, which Potency is on record?
**A.** inactive

**Q.** Which Potency does the source give for `O=[N+]([O-])c1ccc(CN2CC(N3CCC(c4ccccc4)CC3)CS2(=O)=O)cc1` (stereo not given) here?
**A.** inactive

**Q.** Which Potency does the source give for `COC(=O)C1(C(=O)OC)C[C@H](c2ccccc2)N(Cc2ccccc2OC)[C@@H]1c1ccccc1` here?
**A.** inactive

**Q.** For `O=C(Nc1ccc(Cl)cc1)c1csc([C@H]2C[C@H](O)[C@@H](CO)O2)n1`, which Potency is on record?
**A.** inactive

**Q.** For `O=C(Nc1ccccc1Cl)/C(Cl)=C(\Cl)S(=O)c1ccccc1` (stereo not given), which Potency is on record?
**A.** 20.6 µM (active)

**Q.** Which Potency does the source give for `O=C(NCCc1ccccc1)c1cccc(NC(=O)c2ccccc2)c1` here?
**A.** inactive

**Q.** Which Potency does the source give for `O=C1C=C(c2ccc(Cl)cc2)C(=O)N1Nc1ccccc1` here?
**A.** 23.1 µM (active)

**Q.** For `CCCCNC(=O)C[C@@H]1C[C@@]2(C(=O)OCC)CCC=C2N(Cc2cccc3ccccc23)C1=O`, which Potency is on record?
**A.** inactive

**Q.** With `Cc1cc2oc(=O)cc(CN(C)Cc3ccccc3)c2cc1Cl` as the compound, how does the Potency read?
**A.** inactive

**Q.** Which Potency does the source give for `COc1cc(NC(=O)c2cncc(-c3ccc(C#N)cc3)c2)cc(C(=O)Nc2cccc(C(F)(F)F)c2)c1` here?
**A.** inactive

**Q.** For `CC1(C(=O)NS(=O)(=O)C2CC2)CCCN(C(=O)CSc2ccccc2)C1` (stereo not given), which Potency is on record?
**A.** inactive

**Q.** With `CCn1cc(CN2CCC(C(=O)Nc3cccc(-c4cccc(Cl)c4)c3)CC2)c(C)n1` as the compound, how does the Potency read?
**A.** 20.6 µM (active)

**Q.** With `COc1ccc(S(=O)(=O)N2CCCCC2c2cc(C(=O)NCc3ccc(F)cc3)no2)cc1` (stereo not given) as the compound, how does the Potency read?
**A.** inactive

**Q.** With `COc1ccc(-c2nc3cnccn3c2NC2CCCCC2)cc1-c1cccc(Cl)c1` as the compound, how does the Potency read?
**A.** 18.4 µM (active)

**Q.** Which Potency does the source give for `Cc1cccc(C)c1NC(=O)CNC(=O)c1ccc(N2CCOCC2)c([N+](=O)[O-])c1` here?
**A.** inactive

**Q.** For `Cc1cc(OCc2ccc(C(=O)Nc3ccc(C(=O)O)cc3)o2)ccc1Cl`, which Potency is on record?
**A.** 11.6 µM (active)

**Q.** With `CCN1C(=O)[C@H]2[C@@H](c3ccc(C(F)(F)F)cc3)N[C@]3(CCCN(Cc4ccc(Br)cc4)C3=O)[C@H]2C1=O` as the compound, how does the Potency read?
**A.** inactive

**Q.** For `CN1CCN(C(=O)c2ccc(NC(=O)c3ccc(Br)o3)cc2)CC1`, which Potency is on record?
**A.** inactive

**Q.** Which Potency does the source give for `Cc1c(C(=O)NCc2ccc(C#N)cc2)sc(=O)n1Cc1ccc(C(=O)N(C)C)cc1` here?
**A.** inactive

**Q.** For `O=C(CSCc1ccccc1)Nc1ccccc1`, which Potency is on record?
**A.** inactive

**Q.** Which Potency does the source give for `COc1ccc(-c2ccc(CN3C(C(C)C)C(=O)N(Cc4cn(CC5CCCCC5)nn4)CCS3(=O)=O)cc2)cn1` (stereo not given) here?
**A.** inactive

**Q.** With `O=C(O)C1CC(=O)N(Cc2cccnc2)C1` (stereo not given) as the compound, how does the Potency read?
**A.** inactive

**Q.** Which Potency does the source give for `CC(C)CCOc1ccc(C(=O)Nc2cc(S(=O)(=O)N3CCOCC3)ccc2N2CCOCC2)cc1` here?
**A.** inactive

**Q.** Which Potency does the source give for `C=CCn1c2c(c3ccccc31)CCC2` here?
**A.** inactive
